Experimental data taken from PubChem BioAssay.
The source made the active and inactive calls. Unless noted, the rule behind the calls is not given here.

What was measured:
[1] = tested on: Wnt5a (protein binding on small-molecule microarray); assay: Wnt5a binders on small-molecule microarray, primary screen, biophysical, 635/667 nm fluorescence (AID 1142); settings: 635 nm fluorescence, higher = more signal;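 note: fluorescence read at 667 nm with signal to noise per printed feature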
[2] = cell viability in Huh7 cells, primary screen, cytotoxicity control for HCV replication inhibitor project, CellTiter-Glo luminescence, basal, 48 h (AID 1143); settings: Huh7 HCV replicon, higher = more signal, called active from +8 up or from −8 down;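 note: Huh7 hepatoma cells carrying a hepatitis C replication reporter with no stimulus; test concentration not given here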
[3] = P. aeruginosa biofilm formation inhibitors, primary screen, PAO1 strain, BacTiter-Glo luminescence, LB-PBS (AID 1144); settings: 12 h, higher = more signal
[4] = CREB reporter modulators without forskolin, primary screen, cell-based, PC12, CRE-LacZ reporter, unstimulated (AID 1145); settings: no forskolin, luminescence, 4.5 h, higher = more signal, called active from +8 up or from −8 down
[5] = CREB reporter modulators under forskolin, primary screen, cell-based, PC12, CRE-LacZ reporter, forskolin-stimulated (AID 1146); settings: luminescence, 4.5 h, higher = more signal, called active from +8 up or from −8 down;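 note: PC12 cells with 6xCRE LacZ reporter stimulated by forskolin 10 µM; beta-galactosidase reporter signal reflecting CREB driven transcription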
[6] = target: Streptavidin (Streptomyces avidinii) (UniProt P22629); assay: streptavidin binders on small-molecule microarray, primary screen, artefact control for SMM compound annotation, biophysical, 635/667 nm fluorescence (AID 1147); settings: streptavidin binding, higher = more signal;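 note: signal reflects streptavidin binding to arrayed compounds as a control protein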
[7] = small-molecule binders of probe aInhba, primary screen, biochemical, small-molecule microarray, 635/667 nm fluorescence (AID 1148); settings: higher = more signal;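 note: score merges 667nm spot fluorescence with signal-to-noise for antibody binding to printed compounds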
[8] = target: Torsin-1A (Homo sapiens) (UniProt O14656); assay: torsin A binders from cell lysate, primary screen, small-molecule microarray, wild-type, 635/667 nm (AID 1149); settings: COS7 hTOR1A-WT lysate, 635 nm fluorescence, higher = more signal
[9] = target: Torsin-1A (Homo sapiens) (UniProt O14656); assay: small-molecule binders of mutant TOR1A in lysate, primary screen, cell lysate, small-molecule microarray, COS7 lysate, 635/667 nm fluorescence (AID 1150); settings: COS7 hTOR1A mutant lysate, 635 nm fluorescence, higher = more signal;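 note: score pools 667 nm emission and signal to noise measuring lysate protein binding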
[10] = tested on: Sonic hedgehog protein (Shh); assay: small-molecule binders of Shh protein, primary screen, biochemical, small-molecule microarray, 635/667 nm fluorescence (AID 1151); settings: small-molecule microarray binding, 635 nm fluorescence; higher = more signal;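 note: Shh protein binding to compounds spotted on small-molecule microarray slides; score combines spot fluorescence intensity with signal-to-noise across triplicate slides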
[11] = E. coli DRC41 culture turbidity changes, primary screen, E. coli filamentation inducer project, strain DRC41, OD650, 48 h (AID 1152);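 note: E. coli MC1000 strain DRC41 lacking acrAB efflux pump and sulA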; settings: E. coli DRC41 (acrAB sulA), higher = more signal, called active from +8 up or from −8 down
[12] = small-molecule binders of probe aLefty1, primary screen, biochemical, small-molecule microarray, 635/667 nm fluorescence (AID 1153); settings: higher = more signal;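 note: score merges spot fluorescence with signal-to-noise ratio from the scanned slide images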
[13] = PSAC antagonists in infected red cells, primary screen, cell-based, P. falciparum Indochina, OD700, 1 h (AID 1154); settings: P. falciparum Indochina infected RBC osmotic lysis, higher = more signal, called active from +8 up or from −8 down
[14] = PSAC antagonists in infected red cells, primary screen, cell-based, P. falciparum Indochina, OD700, 2 h (AID 1155);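 note: lysis reports solute entry through the parasite surface anion channel PSAC; channel blockers reduce lysis of infected cells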; settings: P. falciparum Indochina infected erythrocytes, osmotic lysis OD700; higher = more signal, called active from +8 up or from −8 down
[15] = osmotic lysis modulators in infected erythrocytes, primary screen, PSAC antagonist project, cell-based, P. falciparum Indochina, OD700, 3 h (AID 1156); settings: higher = more signal, called active from +8 up or from −8 down
[16] = PSAC antagonists in infected red cells, primary screen, cell-based, P. falciparum Indochina, OD700, 18 h (AID 1157); settings: P. falciparum Indochina infected erythrocytes, osmotic lysis OD700, 18 h; higher = more signal, called active from +8 up or from −8 down
[17] = modulators of S6 phosphorylation in cells, primary screen, cell-based, A549, cytoblot, luminescence, serum-stimulated (AID 1158); settings: A549 phospho-S6 cytoblot, 5 h, higher = more signal;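 note: serum-stimulated A549 lung adenocarcinoma cells; signal is phosphorylated S6 detected by cytoblot immunostaining with HRP secondary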
[18] = target: NADPH oxidase 2 (Homo sapiens) (UniProt P04839); assay: NOX2-dependent H2O2 signal modulators, primary screen, NOX inhibitor project, cell-based, HEK293-NOX2, PMA-stimulated, Amplex Red fluorescence (AID 1159); settings: 45 min, higher = more signal, called active from +8 up or from −8 down; note: test concentration not given here
[19] = target: NADPH oxidase 4 (Homo sapiens) (UniProt Q9NPH5); assay: NOX4-dependent H2O2 signal modulators, primary screen, NOX inhibitor project, cell-based, HEK293-NOX4, tetracycline-induced, Amplex Red fluorescence (AID 1160); settings: 45 min, higher = more signal, called active from +8 up or from −8 down
[20] = target: NADPH oxidase 5 (Homo sapiens) (UniProt Q96PH1); assay: NOX5-dependent H2O2 signal modulators, primary screen, NOX inhibitor project, cell-based, HEK293-NOX5, Amplex Red fluorescence (AID 1161); settings: HEK293-NOX5, ionomycin, 45 min, higher = more signal
Sequence of NADPH oxidase 5 (Homo sapiens) (Q96PH1 whole entry, looked up): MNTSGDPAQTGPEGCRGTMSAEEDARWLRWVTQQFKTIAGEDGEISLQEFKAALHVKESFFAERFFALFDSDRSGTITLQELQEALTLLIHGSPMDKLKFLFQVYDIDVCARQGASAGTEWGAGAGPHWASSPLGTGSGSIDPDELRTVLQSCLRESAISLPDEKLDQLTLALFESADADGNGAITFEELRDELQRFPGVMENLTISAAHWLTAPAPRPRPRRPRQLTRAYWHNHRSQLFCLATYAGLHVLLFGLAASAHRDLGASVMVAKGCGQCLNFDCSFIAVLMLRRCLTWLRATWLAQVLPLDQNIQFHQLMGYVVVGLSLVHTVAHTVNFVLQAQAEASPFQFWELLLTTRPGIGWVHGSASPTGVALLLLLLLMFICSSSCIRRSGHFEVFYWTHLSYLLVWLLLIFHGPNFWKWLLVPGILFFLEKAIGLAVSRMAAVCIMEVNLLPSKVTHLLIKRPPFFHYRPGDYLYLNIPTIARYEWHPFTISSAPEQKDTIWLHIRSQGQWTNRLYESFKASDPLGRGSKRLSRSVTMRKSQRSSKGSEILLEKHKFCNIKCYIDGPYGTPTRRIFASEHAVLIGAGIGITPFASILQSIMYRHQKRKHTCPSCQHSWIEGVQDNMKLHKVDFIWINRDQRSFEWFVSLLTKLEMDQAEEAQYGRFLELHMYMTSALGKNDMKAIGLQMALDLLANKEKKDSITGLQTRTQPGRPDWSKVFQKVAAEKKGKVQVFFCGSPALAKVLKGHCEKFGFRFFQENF

Sequence of NADPH oxidase 2 (Homo sapiens) (P04839 whole entry, looked up): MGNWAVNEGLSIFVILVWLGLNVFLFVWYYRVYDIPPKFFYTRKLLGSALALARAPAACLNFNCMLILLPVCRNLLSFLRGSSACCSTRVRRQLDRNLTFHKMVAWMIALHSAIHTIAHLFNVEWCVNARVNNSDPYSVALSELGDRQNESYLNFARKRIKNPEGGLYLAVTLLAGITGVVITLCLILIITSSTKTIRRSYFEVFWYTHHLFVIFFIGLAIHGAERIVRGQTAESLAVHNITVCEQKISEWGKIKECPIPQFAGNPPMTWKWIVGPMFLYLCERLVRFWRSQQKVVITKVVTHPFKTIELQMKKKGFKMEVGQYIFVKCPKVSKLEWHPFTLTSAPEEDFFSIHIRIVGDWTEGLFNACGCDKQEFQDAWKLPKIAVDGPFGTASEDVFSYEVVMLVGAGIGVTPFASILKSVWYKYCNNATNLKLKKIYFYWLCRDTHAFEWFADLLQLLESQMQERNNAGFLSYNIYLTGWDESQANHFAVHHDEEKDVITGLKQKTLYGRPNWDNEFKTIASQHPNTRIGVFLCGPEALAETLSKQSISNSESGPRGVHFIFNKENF
Sequence of Torsin-1A (Homo sapiens) (O14656 whole entry, looked up): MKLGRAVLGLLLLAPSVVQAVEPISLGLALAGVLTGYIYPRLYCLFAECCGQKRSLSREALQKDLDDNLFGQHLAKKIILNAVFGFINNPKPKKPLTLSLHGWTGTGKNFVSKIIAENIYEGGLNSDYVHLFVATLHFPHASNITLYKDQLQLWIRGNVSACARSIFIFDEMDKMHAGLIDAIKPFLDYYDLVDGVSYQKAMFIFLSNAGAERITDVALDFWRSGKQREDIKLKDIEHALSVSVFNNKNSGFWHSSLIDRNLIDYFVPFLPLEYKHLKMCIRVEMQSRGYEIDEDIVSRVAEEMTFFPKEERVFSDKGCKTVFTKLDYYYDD
Sequence of Streptavidin (Streptomyces avidinii) (P22629 whole entry, looked up): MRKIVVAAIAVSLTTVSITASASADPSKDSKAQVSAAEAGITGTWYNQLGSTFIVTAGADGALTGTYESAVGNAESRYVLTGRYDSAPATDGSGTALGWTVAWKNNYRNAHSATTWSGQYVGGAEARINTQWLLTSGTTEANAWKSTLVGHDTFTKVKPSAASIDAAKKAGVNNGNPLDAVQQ
Sequence of NADPH oxidase 4 (Homo sapiens) (Q9NPH5 whole entry, looked up): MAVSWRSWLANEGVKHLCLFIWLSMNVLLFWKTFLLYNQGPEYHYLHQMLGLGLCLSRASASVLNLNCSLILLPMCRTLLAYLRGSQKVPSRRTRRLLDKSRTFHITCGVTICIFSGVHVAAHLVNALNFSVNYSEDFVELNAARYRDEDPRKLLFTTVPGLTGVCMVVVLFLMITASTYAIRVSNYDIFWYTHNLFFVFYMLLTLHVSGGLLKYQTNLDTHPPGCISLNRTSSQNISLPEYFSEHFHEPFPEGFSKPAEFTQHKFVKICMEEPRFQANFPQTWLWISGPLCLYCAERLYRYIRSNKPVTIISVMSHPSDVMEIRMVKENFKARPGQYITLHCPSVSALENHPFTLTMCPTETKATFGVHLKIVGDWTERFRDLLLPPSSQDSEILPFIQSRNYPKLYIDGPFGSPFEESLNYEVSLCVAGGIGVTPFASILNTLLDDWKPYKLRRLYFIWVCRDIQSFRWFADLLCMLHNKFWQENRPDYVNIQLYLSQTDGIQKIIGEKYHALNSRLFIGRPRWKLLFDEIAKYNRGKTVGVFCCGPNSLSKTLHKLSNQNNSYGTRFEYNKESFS

Compound	composite z-score [1]	z-score [2]	z-score [3]	z-score [4]	z-score [5]	composite z-score [6]	composite z-score [7]	composite z-score [8]	composite z-score [9]	composite z-score [10]	z-score [11]	composite z-score [12]	z-score [13]	z-score [14]	z-score [15]	z-score [16]	z-score [17]	z-score [18]	z-score [19]	z-score [20]
COC(=O)[C@@]1(Cc2ccc(OC)cc2)[C@H]2c3cc(C(=O)N(C)C)n(Cc4cccc5ccccc45)c3C[C@H]2CN1C(=O)c1ccccc1	1.44	-4.45 (inactive)	-0.0601 (inactive)	0.0075 (inactive)	0.458 (inactive)	0.697	0.943	0.817	1.14	0.659	-1.27 (inactive)	0.468	2.33 (inactive)	-0.206 (inactive)	1.19 (inactive)	-1.39 (inactive)	2.11	-3.14 (inactive)	-1.83 (inactive)	-4.62
CO[C@H]1O[C@H](CO)[C@@H](OC(=O)Nc2ccc(Br)cc2)[C@H](OC(=O)c2cc3ccccc3[nH]2)[C@H]1OC(=O)c1cc2ccccc2[nH]1	0.363	-6.05 (inactive)	-2.24 (inactive)	2.38 (inactive)	-1.15 (inactive)	1.22	0.0342	0.154	0.46	0.819	1.99 (inactive)	0.12	1.39 (inactive)	-1.16 (inactive)	-0.368 (inactive)	-0.464 (inactive)	1.16	-2.75 (inactive)	-0.642 (inactive)	-2.04
CCCCC=C[C@@H](NC(=O)Oc1cccc(C(F)(F)F)c1)c1ccccc1	1.61	-3.46 (inactive)	-0.721 (inactive)	0.201 (inactive)	0.0897 (inactive)	1.84	0.996	0.961	0.947	-0.629	-2.63 (inactive)	1.29	2.41 (inactive)	0.278 (inactive)	0.247 (inactive)	-1.17 (inactive)	1.31	-3.82 (inactive)	-3.48 (inactive)	-2.98
COCCCNC(=O)[C@@]1(Cc2ccccc2)N=C(c2ccc(OCCCO)cc2)O[C@H]1c1ccccc1	1.3	-1.99 (inactive)	0.669 (inactive)	-0.0249 (inactive)	-0.437 (inactive)	2.34	0.786	0.268	1.16	0.0157	-0.146 (inactive)	0.39	19.7 (active)	3.35 (inactive)	-0.321 (inactive)	0.32 (inactive)	-0.628	-0.981 (inactive)	1.11 (inactive)	1.86
CN1C(=O)C2C=CC(C(O)c3cc(C(F)(F)F)cc(C(F)(F)F)c3)N(N3CCCCC3)C2C1=O (stereo not given)	0.209	0.401 (inactive)	-0.15 (inactive)	0.44 (inactive)	-0.411 (inactive)	-0.0121	0.0047	-0.083	0.502	0.035	-0.78 (inactive)	0.349	1.2 (inactive)	0.968 (inactive)	0.859 (inactive)	0.999 (inactive)	-1.08	0.00363 (inactive)	-0.651 (inactive)	1.01
CCCCCC1=C2CNC(CCC)(C(=O)OC)C=C2C(C)C1=O (stereo not given)	0.0324	-0.86 (inactive)	0.617 (inactive)	-0.751 (inactive)	0.974 (inactive)	0.441	0.345	-0.449	0.0188	0.368	-1.11 (inactive)	0.358	2.2 (inactive)	0.0123 (inactive)	0.807 (inactive)	0.493 (inactive)	-0.39	0.0917 (inactive)	-1.52 (inactive)	-3.63
NCCCCCNC(=O)[C@@H]1C[C@@H]2C(=O)NCC(=O)N2[C@@H]1c1ccc(O)cc1	0.892	0.104 (inactive)	-0.735 (inactive)	0.557 (inactive)	0.467 (inactive)	1.2	-0.0963	1.06	0.682	2.06	-0.142 (inactive)	-0.0984	0.539 (inactive)	0.115 (inactive)	-0.563 (inactive)	-0.0673 (inactive)	-0.47	-0.354 (inactive)	-0.0757 (inactive)	0.564
COCCCNC(=O)[C@@]1(Cc2ccccc2N=[N+]=[N-])N=C(c2ccc(OCCCO)cc2)O[C@H]1c1ccccc1N=[N+]=[N-]	0.266	-4.63 (inactive)	-0.557 (inactive)	0.834 (inactive)	-0.803 (inactive)	1.14	0.3	0.328	1.05	-0.319	-0.439 (inactive)	0.302	28.8 (active)	25.2 (active)	2.41 (inactive)	5.91 (inactive)	0.621	-2.05 (inactive)	0.518 (inactive)	-2.22
C=CC[C@@]1(C(=O)NCc2ccccc2)N=C(c2ccc(OCCCO)cc2)O[C@@H]1c1ccccc1N=[N+]=[N-]	0.465	-2.73 (inactive)	-0.291 (inactive)	3.85 (inactive)	0.34 (inactive)	1.15	0.174	1.23	0.762	-0.245	-0.304 (inactive)	0.869	33.3 (active)	31.1 (active)	3.73 (inactive)	8.16 (active)	-0.126	-1.88 (inactive)	1.29 (inactive)	-0.965
